In all, about 48,000 compounds went through this assay and about 13,000 (27%) showed an effect of 50% or more. The list shows a part of the results.
System: Wolbachia pipientis
Assay: Anti-Wolbachia Cell-Based Screen
Format: functional
Parameters: scale not given: in the data most compounds retested in dose-response had high values
Conditions: 5 µM

| SMILES | Percent Effect |
| --- | --- |
| Cc1cc(C)c2c(N3CCN(C(=O)N(C)C)CC3)ncnc2n1 | 111.7% |
| CCN1CCN(C[C@@H]2CN(c3ncc(Cl)cc3Cl)C[C@@H]2CO)CC1 | -5.198% |
| O=C(c1cnco1)N1CCCC(Cc2nccs2)C1 (centres undefined) | -3.557% |
| CC(C)n1ccnc1CN1CCCN(C(=O)c2cc(Cl)c[nH]2)CC1 | 1.928% |
| Cn1ncc2c1CCCC2NCc1cccnc1 (centres undefined) | 87.53% |
| N#Cc1cc(F)c(NCCc2cccnc2)c(F)c1 | 0.2383% |
| O=C(c1nc(=O)[nH][nH]1)N1CCCCCC1 | -25.91% |
| CCC(C)NC(=O)CS(=O)(=O)Cc1ccccc1Cl (centres undefined) | -0.4939% |
| COc1ccc(CN2CC[C@H](NC(C)=O)[C@@H](O)CC2)c(F)c1 | 118.9% |
| CN(C)CC(=O)N1CCCC1c1cncc(Oc2ccc(F)cc2)n1 (centres undefined) | 102.5% |
| Cc1nc2ccccc2n(Cc2nnnn2C2CC2)c1=O | 11.64% |
| O=C(CCc1ccco1)NS(=O)(=O)Cc1ccon1 | -7.253% |
| COC(=O)c1c(Cl)c(C2CC2)nc2onc(C)c12 | 129% |
| CCCN1CCC2(CC1)CN(C(=O)c1cccnc1)c1ccc(F)cc12.O=C(O)C(F)(F)F.O=C(O)C(F)(F)F | 115.7% |
| COCCc1ncc(CN2CCC(Oc3ccccc3C)CC2)cn1 | 2.53% |
| COc1ccccc1C(NC(=O)C1CCC1)c1noc(C)n1 (centres undefined) | -10.07% |
| CN(CCO)c1nc(-c2ccccn2)nc2c1CCNC2 | -7.259% |
| Cc1nn(-c2ccccc2)c2c1C(c1ccc(C(=O)O)cc1)CC(=O)N2 (centres undefined) | -3.155% |
| CCC(NC(=O)Nc1ccc(OC)c(C)c1)c1ccncc1 (centres undefined) | -4.572% |
| O=C(CCNc1ncccn1)NCCOc1ccc2c(c1)CCC2 | 1.956% |
| CNCC[C@H]1CC(C)(C)Oc2ccc(OCC3CC3)cc21 | 114.8% |
| C[C@@H]1CN(C2Cc3ccccc3C2)CC[C@@]1(O)C1CCOCC1 | 82.39% |
| CC(C)c1nc(CC(=O)N2CCCC(n3cncn3)C2)cs1 (centres undefined) | -6.104% |
| O=C(NCCOc1cccc(Cl)c1)C1CC(=O)N(CC2CC2)C1 (centres undefined) | -4.254% |
| Cn1c(=O)n(C)c2cc(NS(=O)(=O)Cc3ccccc3)ccc21 | 78.16% |
| Cc1ccc(C2COCCN2C(=O)c2ccc(CN(C)C)cc2)o1 (centres undefined) | -6.944% |
| Cc1cnn(CC2CCCN2C(=O)Cc2n[nH]c3ccccc23)c1 (centres undefined) | 2.79% |

| SMILES | Percent Effect |
| --- | --- |
| Cc1cc(C)c(S(=O)(=O)Nc2c(C)noc2C)cc1C(=O)O | -6.139% |
| O=C(c1nc(=O)[nH][nH]1)N1CCCN(CC2CCCCC2)CC1 | 4.28% |
| O=C(NCCC(=O)N1CCCc2ccccc21)c1c(F)cccc1F | 120% |
| Cc1cc(-c2nn(C)c(Cl)c2CN2Cc3ccccc3C(O)C2)no1 (centres undefined) | 9.326% |
| O=C(c1ccc(N2CCCC2)nn1)N1CCCc2ccc(F)cc21 | -11.11% |
| Cc1cccc(C(=O)N(C)C2CCN(c3ccccn3)CC2)c1C | 141.7% |
| COCC[C@]1(O)CCN(S(=O)(=O)c2ccc(C)cc2OC)C[C@H]1C | -114.9% |
| COC(=O)CCNC(=O)c1nnn(-c2ccc(C)cc2)c1C1CC1 | 120.1% |
| COc1ccc(-c2ccc(C(=O)NCCCC(N)=O)c(F)c2)c(F)c1 | -2.164% |
| Cc1n[nH]c(C)c1CCN(C)c1ccc(-c2nc(C3CC3)no2)cn1 | 5.085% |
| CCN1CCN(Cc2coc(-c3cccc(F)c3)n2)CC1 | 3.559% |
| Cn1cc(CN2CCOC[C@H]2c2nc(C(C)(C)C)co2)c2ccccc21 | -4.393% |
| COC(=O)CC1CN(Cc2ccn(-c3ccc(F)cc3)n2)CCO1 (centres undefined) | -16.13% |
| COCC(=O)N1CCC2(CCCN(Cc3cc(OC)ccc3F)C2)C1 (centres undefined) | 2.404% |
| CN1CC(c2ccccc2)CC12CCN(C(=O)c1cccnc1)CC2 (centres undefined) | -3.135% |
| Cc1cc(N(C)CC2COc3ccccc3O2)nc(N)n1 (centres undefined) | -8.93% |
| Cn1cnc2c1C(COCC1CC1)CN(C(=O)c1ccsc1)C2 (centres undefined) | -2.938% |
| Cc1ccc(C)c(OC(C)C(=O)Nc2cccnc2)c1 (centres undefined) | -35.64% |
| COCC1CN(c2ncc(F)cn2)Cc2cnn(C)c21.O=C(O)C(F)(F)F.O=C(O)C(F)(F)F (centres undefined) | 94.8% |
| COc1ncccc1C(=O)N1CCN(C(=O)Cc2ccccn2)CC1 | 10.82% |
| CC(C)N1CCC(Cc2cc(-c3cc(F)ccc3C(=O)O)ncn2)C1 (centres undefined) | 139.5% |
| CCCn1ncc(C(=O)N(Cc2cccnc2)C[C@@H]2CCC(=O)N2)c1C | -6.874% |
| Cc1cnn(CC2CN(CCCS(=O)(=O)N(C)C)CCO2)c1 (centres undefined) | 6.483% |
| O=C(C1CCC2(CCN(CC3CCOCC3)CC2)O1)N1CCCC1.O=C(O)C(F)(F)F (centres undefined) | -34.36% |
| Cc1cc(NC(=O)NCc2cccnc2OC(C)C)n(C)n1 | 8.95% |
| O=C(c1ccc(C2CCCO2)s1)N1CCS(=O)(=O)CC1 (centres undefined) | -17.24% |
| CCOCc1ccccc1NC(=O)NC1CCN(C2CCCC2)C1 (centres undefined) | -8.399% |
